In PubChem BioAssay AID743269 (The Scripps Research Institute Molecular Screening Center, 2014):
In all, about 370,000 compounds went through this assay and about 2,400 (0.65%) were called active. This is one part of a sample in which actives are shown more often than they occur. Values without a mark were called inactive.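 Rule for the calls: active = inhibition above the screen-wide mean plus 3 SD (cut at about 13% in these data); inactive = the rest.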

Test system: HIV-1 integrase (with human LEDGF/p75)
Assay: blockers of LEDGF/p75-dependent integrase strand transfer – biochemical, TR-FRET, high throughput, primary screen (AID 743269);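 note: signal is the Cy5 over europium emission ratio at 671 and 618 nm; 0% = plate median of compound wells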
Conditions: TR-FRET IN-LEDGF/p75 DNA integration, Eu/Cy5; at 3.7 µM; hits give high values

SMILES | inhibition
O=C(CN1CCC(NC(=O)NCc2ccccc2)CC1)Nc1ccc2c(c1)OCCO2 | 0.58%
COCCNC(=O)c1cc2c(Br)ccc(Br)c2nc1N | -5.17%
Cc1ccc(C(=O)C2CCN(CC(=O)NCCC(C)C)CC2)cc1 | 0.16%
O=C(NC1CCCCN(Cc2ccc(Cl)cc2)C1=O)c1ccc(Br)cc1 (centres undefined) | 2.38%
O=C(OC12CCCN(C1)/C(=C/c1cccnc1)C2)C1CCCC1 (centres undefined) | -0.68%
CCOC(=O)c1ccc(NC(=O)Cn2cnc3cc(C)c(C)cc32)cc1 | -0.18%
COC(=O)C1CN(Cc2ccc(F)cc2)CCS(=O)(=O)N1Cc1ccc(Cl)cc1 (centres undefined) | -0.83%
CCOC(=O)[C@]12CCCC3=C1N(CCC3)C(=O)[C@@H](CC(=O)NCc1cccs1)C2 | -1.84%
Cc1c(C(C)c2ccccc2O)[nH]c2ccccc12 (centres undefined) | -2.27%
CCOC(=O)[C@]12CCCC=C1N(Cc1ccc(OC)cc1)C(=O)[C@@H]2CC(=O)N1CCOCC1 | 4.73%
CCc1ccc(CN(C)C(C)C(=O)Nc2ccc(S(=O)(=O)N3CCCC3)cc2)cc1 (centres undefined) | -3.86%
CC(c1ccc(N)cc1)c1cn(C)c2ccccc12 (centres undefined) | -3.68%
C=CCn1c(SCC(=O)CC(=O)OCC)nc2cc(C(=O)N3CCC(C(N)=O)CC3)ccc2c1=O | -1.71%
Cc1oc2c(c1C(=O)N1CCOCC1)C(=O)c1ccccc1C2=O | 18.3% (active)
COC(=O)c1cc(S(=O)(=O)N2CCN(c3ccccc3C)CC2)cn1C | -0.95%
Cn1c(SCc2nc3ccccc3s2)nnc1-c1ccc2c(c1)OCO2 | 14.7% (active)
COC1=C[C@H](C(=O)NCCNC(C)=O)[C@H](C)[C@@H](c2ccccc2)CC1=O | -0.49%
CSc1nc(N)c(C#N)c(-c2ccccc2Cl)c1C#N | 30.9% (active)
CC(C)(C)c1ccc(CSc2nnc(-c3cccs3)o2)cc1 | -0.85%
O=C(CN1C(=O)c2ccccc2S1(=O)=O)N1CCc2ccccc21 | -3.85%
CC(CN1CCOCC1)OC(=O)c1ccc(C(C)(C)C)cc1 (centres undefined) | 2.54%
COC(=O)C12C=C3CC(c4ccccc4)=C3C(=O)N1Cc1[nH]c3ccccc3c1C2 (centres undefined) | -0.02%
CC(=O)Nc1ccc(C(=O)Nc2nc(-c3cc(C)n(Cc4ccccc4)c3C)cs2)cc1 | 17.7% (active)

SMILES | inhibition
CN(C)/C=C/C(=O)c1cnc2sccn2c1=O | 16.3% (active)
Cc1cc2c(c(=O)n1C)C(C(C)C)C(C#N)=C(N)O2 (centres undefined) | 0.88%
COc1ccc(-n2c(SCC(=O)Nc3ccc4cn[nH]c4c3)nnc2-c2cccnc2)cc1 | -0.62%
Nn1c(SCC(=O)N2c3ccccc3Sc3ccccc32)nnc1-c1n[nH]c2c1CCC2 | -0.96%
COc1cccc(N(C)C(=O)[C@@H](C)[C@@H](O)c2ccc3ccccc3c2)c1 | 2.81%
COc1c(O)cc2oc(-c3ccc(O)c(O)c3)cc(=O)c2c1O | 34.7% (active)
COc1ccc(CCNC(=O)CSc2nc3c([nH]2)c(=O)n(C)c(=O)n3C)cc1 | 0.75%
COc1ccc(CSc2nnc(-c3cccc(C)c3)n2C)cc1 | 1.05%
O=C(N/C(=C\c1ccc(O)cc1)C(=O)N1CCCCC1)c1ccccc1 | 3.65%
Cc1cc(NC(=O)COC(=O)/C=C/c2ccc(C)o2)no1 | -2.47%
Cc1cc(=O)[nH]c(SCC(=O)Nc2ccc(F)cc2F)n1 | -4.09%
CN(Cc1ccc(F)cc1)C(=O)CN1C(=O)c2ccccc2S1(=O)=O | 18% (active)
COc1cc(CCC(=O)OCC(=O)Nc2cccc(S(N)(=O)=O)c2)cc(OC)c1OC | -0.51%
CCOC(=O)/C(C#N)=C\c1c(C)cc(C)c(COC(C)=O)c1C | 15.8% (active)
O=S1(=O)c2c(cccc2N2CC[C@H](O)C2)O[C@@H]2CCN1C2 | 1.21%
COc1ccc(-n2c(COc3ccccc3)nnc2SCC(=O)Nc2ccc3c(c2)OCO3)cc1 | -0.67%
O=C(CC1(O)C(=O)N(CN2CCOCC2)c2ccccc21)c1ccccc1 (centres undefined) | 3.55%
O=C1C(=O)N(Cc2ccc(-c3ccsc3)cc2)c2ccc(OC(F)(F)F)cc21 | 0.06%
COc1cccc(CNC(=O)CNS(=O)(=O)c2ccc3nc(C)sc3c2)c1OC | 2.85%
Cc1cc(C)cc(NC(=O)N2CCC(N(C)CCC(C)C)CC2)c1 | 3.5%
CC(C)Cn1c(N)c(C(=O)NCc2cccs2)c2nc3ccccc3nc21 | 23.8% (active)
CCOC(=O)c1c(C)oc2cc(Sc3ccccc3)c(O)c(O)c12 | 23.4% (active)
COc1ccccc1/C=C/C1=NC(=C\N(C)C)/C(=O)O1 | -2.48%

SMILES | inhibition
CC(O)c1nc2ccccc2n1Cc1ccc([N+](=O)[O-])cc1 (centres undefined) | 0.5%
O=C(CN(C(=O)c1csnn1)c1cccc(Cl)c1)NC1CCCC1 | 27.8% (active)
Cc1cc(=O)oc2c3c(cc(OCC(=O)NCC(O)c4ccccc4)c12)OC(C)(C)CC3 (centres undefined) | -5.46%
O=S(=O)(c1cc(Cl)ccc1Cl)N1CCN(Cc2ccco2)CC1 | -3.53%
Cc1cccc(NC(=O)C[C@H]2CC[C@H]3[C@@H](COc4ccc(NC(=O)Nc5ccccc5)cc4C(=O)N3C)O2)c1 | 1.61%
C=CCn1c2ccccc2c2nnc(SC(CC)C(=O)Nc3nc(C)c(C(=O)OCC)s3)nc21 (centres undefined) | -2.02%
O=C(NNC(=O)c1ccccc1O)c1ccccc1O | 27.2% (active)
O=C(CN(C(=O)c1csnn1)c1ccc(Br)cc1)NC1CCCC1 | 1.56%
CC(C)CNC(=O)COC(=O)/C=C/c1ccco1 | 0.15%
C=CCN1C(=O)[C@H](CC(=O)N2CCN(C(=O)OCC)CC2)[C@@]2(C(=O)OCC)CCCC=C12 | -0.39%
COc1ccc(S(=O)(=O)N2CCOCC2)cc1C(=O)NC1CCCCC1 | 1.4%
COc1ccc(C2Nc3ccccc3C(=O)N2Cc2cccs2)cc1COc1c(C)cccc1C (centres undefined) | -0.72%
C=CCN(Cc1ccc2c(c1)OCO2)C(C#CC1CC1)C(C)(C)C (centres undefined) | 0.61%
Cc1c[nH]c2cccc(-c3ccc(Cl)cc3)c12 | 4.29%
O=C(OCC#CCSc1nnc(-c2ccco2)o1)c1ccc(F)cc1 | -2.28%
COc1cccc(NC(=O)COC(=O)/C=C/c2ccco2)c1 | 20.4% (active)
COC(=O)[C@]12C[C@H](CC(=O)NCCc3ccccc3OC)C(=O)N(Cc3ccco3)C1=C[C@H](C(C)C)O[C@@H]2C1CC1 | -0.43%
CCn1c(=O)n2n(c1=O)[C@@]1(C=C3CCCC[C@H]32)N=C(NC(=O)c2ccccc2)N(Cc2ccccc2)[C@H]1Cc1ccccc1 | 2.19%
CC(C(=O)Nc1ccccc1-c1ccccc1)N1CCOCC1 (centres undefined) | -2.51%
Cc1ccc(-c2nnc(SCC(=O)Nc3ccc(Oc4ccccc4)cc3)n2Cc2ccco2)cc1 | -1.74%
COc1ccc(C(=O)/C=C/c2ccc(-c3ccccc3)cc2)cc1CSCC(=O)O | 13.5% (active)
C[C@@H]1CN([C@@H](C)CO)C(=O)c2cccc(NC(=O)Nc3cccc4ccccc34)c2O[C@H]1CN(C)S(=O)(=O)c1ccccc1F | 3.05%
O=C(CN(C(=O)c1nsc(Cl)c1Cl)c1cccc(F)c1)NC1CCCC1 | -3.15%

SMILES | inhibition
C/C(=N\NC(=O)c1cccc(N2CCCC2=O)c1)c1ccc(N)cc1 | -2.92%
CC(C)CNS(=O)(=O)CC1NCCc2ccccc21 (centres undefined) | -2.87%
CC(C)(C)C1C/C(=C/c2ccco2)C(=O)/C(=C/c2ccco2)C1 (centres undefined) | 79.5% (active)
CN(CC(=O)Nc1ccc(S(=O)(=O)N2CCCC2)cc1)Cc1ccc(Cl)c(Cl)c1 | 30.4% (active)
COc1ccc(Cn2cc(CN3CCS(=O)(=O)N(Cc4ccc(-c5cccc(Cl)c5)cc4)C(C)C3=O)nn2)cc1 (centres undefined) | 79.8% (active)
CC(C)CSc1nnc(-c2cccnc2)n1Cc1ccccc1 | 1.09%
O=C(N1CCOCC1)N1CC[C@H]2[C@H](CCCN2Cc2ccc(F)cc2)C1 | 3%
CCCCOCCCNC(=O)C[C@H]1C[C@@]2(C(=O)OC)C(=C[C@H](COCc3ccccc3)O[C@@H]2C)N(Cc2cccc3ccccc23)C1=O | -2.14%
CC(=O)OCCN1CCCC12CCC(c1ccccc1)CC2 (centres undefined) | -3.46%
O=C(CSc1nnc(-c2ccccn2)n1-c1ccc(Cl)cc1)Nc1ccccc1-c1ccccc1 | -2.85%
CCOC(=O)c1ccc(NC(=O)c2c(NCc3ccccc3)[nH]c(=O)[nH]c2=O)cc1 | 2.44%
Cc1sc2ncnc(SCC(=O)Nc3ccc(CN4CCCC4)cc3)c2c1C | -2.64%
COC(=O)[C@]12C[C@H](CC(=O)NCc3ccccc3)C(=O)N(CCC3=CCCCC3)C1=C[C@H](C(C)C)O[C@@H]2C1CC1 | -3.27%
O=C(NCCCc1ccccc1)[C@H](Cc1ccccc1)NC1(C(=O)NCCc2c[nH]c3ccccc23)CCC1 | -0.75%
COc1ccc(CN2C/C(=C/c3ccccc3)N3C(=O)C[C@@H](c4ccccc4)N=C23)c(OC)c1 | -1.46%
COc1ccc(C2C(C#N)=C(N)Oc3n[nH]c(C)c32)cc1CN1CCN(c2ccc(F)cc2)CC1 (centres undefined) | 6.04%
Cc1nc(SCC(=O)c2ccccc2)c([N+](=O)[O-])[nH]1 | -5.1%
O=C(NCCCn1ccnc1)c1cc(-c2ccccc2)on1 | 1.32%
COC(=O)[C@H](C(C)C)N(CCc1cn(Cc2ccccc2)nn1)S(=O)(=O)c1ccc(F)cc1Br | -1.7%
COc1cc(NC(=O)COC(=O)c2cnc(C)cn2)c(C)cc1[N+](=O)[O-] | -1.79%
